# Laboratory results: PubChem BioAssay (Tox21)
# The source made the active and inactive calls. Calls come from the whole dose curve; as a rule, active = well fitted curve in the direction sought with a large enough effect in the repeat runs; inconclusive = weak or mixed curves; inactive = flat fitted curve, though single readings scatter.
# Assay: qHTS assay to test for compound auto fluorescence at 535 nm (green) in HEK293 cell free culture (AID 720682)
# Details: cell-free medium, green autofluorescence 485/535 nm, stronger effect = higher value; series mostly up to 91.3 µM; activity change: at the top concentration
# Description: U.S. Tox21 Program National Center for Advancing Translational Sciences [NCATS] NIH Chemical Genomics Center [NCGC] U.S. Environmental Protection Agency [EPA] National Institutes of Environmental Health Sciences [NIEHS] National Toxicology Program [NTP] U.S. Food and Drug Administration [FDA] Tox21 Assay Overview: Compound auto fluorescence often interferes with screening of the compound library against various biological targets and signaling pathways. Some of these compounds may have fluorophoric properties. Such properties may interfere with the assay outputs resulting in false positives and/or negatives. To decrease such complications and ensure the compound activities are relevant in terms of biological response, the Tox21 10K compound library was screened for auto fluorescence. From the fluorophores used as reporter signals in our screening assays, the auto fluorescence equivalencies of compounds against three fluorophores have been evaluated: Triamterene, Fluorescein and Rose Bengal sodium for blue, green and red fluorescence, respectively. The fluorescence intensities were measured using Excitation/Emission wavelengths at 405/460nm, 485/535nm and 540/590nm for blue, green and red labels, respectively. This assay includes the green fluorescence data.
# Tox21 Assay Protocol Summary: 5 uL of culture medium (DMEM containing 10% FBS) per well was dispensed into black wall/clear bottom 1536-well plates using a Multidrop Combi Dispenser (ThermoFisher Scientific, Waltham, MA). After 23 nL compound or DMSO vehicle was transferred into assay plate by a pintool work station (Kalypsys, San Diego, CA), fluorescence intensities in the assay plates were measured by an Envision (PerkinElmer, Shelton, CT) plate reader using three labels for measuring blue, green and red fluorescence at […] 460, 535 and 590nm respectively.
# % is set by controls: 0 for no effect and ±100 for the full control effect.
Structure (SMILES),activity change,outcome
CCCOc1ccc2nc(NC(=O)OC)[nH]c2c1,0.0106% [at 46 µM] (inactive),–
O=[N+]([O-])c1cc[n+]([O-])cc1,-0.0388% (inactive),–
CC(=O)[C@@]1(O)CC[C@H]2[C@@H]3C[C@H](C)C4=CC(=O)CC[C@]4(C)[C@H]3CC[C@@]21C,0.177% [at 46 µM] (inactive),–
Cc1cc(C)c(S(=O)(=O)O)cc1N=Nc1cc(S(=O)(=O)O)c2ccccc2c1O,-0.985% (inactive),–
O=C(NS(=O)(=O)/C=C/c1cccs1)c1ccc(F)cc1Br,-0.111% (inactive),–
CCCC(C)C,-0.0176% (inactive),–
C=CC(=O)OCC(C)OCC(C)OCC(C)OC(=O)C=C (stereo not given),0.0994% (inactive),–
NCc1ccccc1,0.0588% (inactive),–
Cc1cccc(Oc2ccccc2)c1,-0.0652% (inactive),–
CCCCCCCCN(C)C,0.127% (inactive),–
Cc1ccccc1N=Nc1ccc(N=Nc2c(O)ccc3ccccc23)c(C)c1,0.0947% [at 46 µM] (inactive),–
Cc1ccc(O)c([C@H](CCN(C(C)C)C(C)C)c2ccccc2)c1,0.0224% [at 46 µM] (inactive),–
O=C1[C@H](CC[C@H](O)c2ccc(F)cc2)[C@@H](c2ccc(O)cc2)N1c1ccc(F)cc1,0.0444% [at 46 µM] (inactive),–
C#CCOC(=O)[C@@H](C)Oc1ccc(Oc2ncc(Cl)cc2F)cc1,0.052% (inactive),–
Nc1cnn([C@@H]2O[C@H](CO)[C@@H](O)[C@H]2O)c(=O)n1,-0.142% (inactive),–
CCOc1nc2cccc(C(=O)O)c2n1Cc1ccc(-c2ccccc2-c2nn[nH]n2)cc1,0.0035% [at 46 µM] (inactive),–
N=C(N=C(N)N)N1CCOCC1,-0.0209% [at 18.6 µM] (inactive),–
COc1ccc([C@@H]2Sc3ccccc3N(CCN(C)C)C(=O)[C@@H]2OC(C)=O)cc1,0.0343% [at 46 µM] (inactive),–
Cc1ccc(C(=O)C(C)CN2CCCCC2)cc1 (stereo not given),–,inactive
CCCCCCCCCCCCC(=O)O,0.0393% (inactive),–

Structure (SMILES),activity change,outcome
CC(CN)CCCN (stereo not given),-0.0066% (inactive),–
CC(C)(C)C1CCCCC1O (stereo not given),0.0091% (inactive),–
O=C(O)[C@@H]1[C@H]2C[C@H]3c4[nH]c5ccccc5c4CCN3C[C@@H]2CC[C@@H]1O,-0.0263% [at 18.6 µM] (inactive),–
O=C(Cl)c1ccc([N+](=O)[O-])cc1,-0.0311% (inactive),–
CCCCOc1ccc(CC(=O)NO)cc1,0.0033% [at 18.6 µM] (inactive),–
CCCCCCCCCCCCCCC1CO1 (stereo not given),0.102% (inactive),–
CC[C@H](C)[C@H](N)C(=O)O,-0.0917% [at 46 µM] (inactive),–
O=C(O)C1CCC(C(=O)O)CC1 (stereo not given),-0.0547% (inactive),–
CC(C)=CCCC(C)CC=O (stereo not given),-0.0606% (inactive),–
CCCCCC/C=C/C=O,0.0032% (inactive),–
O=[N+]([O-])c1cccc(Cl)c1Cl,0.0222% (inactive),–
CCOC(=S)SSC(=S)OCC,–,inactive
COC(=O)C(C)=O,0.0867% (inactive),–
N#Cc1cc2ccccc2c2ccccc12,0.0419% (inactive),–
CCCCCCc1ccc(N)cc1,0.0569% (inactive),–
Nc1nc(CC(=O)O)cs1,-0.0299% (inactive),–
C=Cc1c(C)c2cc3[nH]c(cc4nc(cc5nc(cc1[nH]2)C(C)=C5CCC(=O)O)C(CCC(=O)O)=C4C)c(C)c3C=C,-0.059% [at 46 µM] (inactive),–
COCCO,-0.0784% (inactive),–
CCN(CC)CCc1nc(-c2ccccc2)no1,0.0186% [at 18.6 µM] (inactive),–
CC(O)C1CCCCC1 (stereo not given),-0.0234% (inactive),–
